The chains are these.
T1: RBFOX1 RRM RbFoxmut (Fox-RRM*) (Homo sapiens, UniProt Q9NWB1 109-208, R118D;E147R;N151S;E152T)
T1 sequence: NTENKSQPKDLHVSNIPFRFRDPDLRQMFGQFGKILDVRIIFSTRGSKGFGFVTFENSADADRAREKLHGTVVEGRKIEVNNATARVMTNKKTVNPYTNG

B1: GCAUCCG (DNA:RNA)
RNA: GGGAGACCGGAAUUCAGAUUGUCCGCAUCCGUUAAAUCCCGUCGUAGCCACCA
DNA 1: CAATCTGAATTCCGGTCTCCC
DNA 2: TGGTGGCTACGACGGGATT
B2: GCAUCAA (DNA:RNA)
RNA: B1 RNA with C30A, G31A
DNA 1: CAATCTGAATTCCGGTCTCCC
DNA 2: TGGTGGCTACGACGGGATT
B3: GAAUCGG (DNA:RNA)
RNA: B1 RNA with C26A, C30G
DNA 1: CAATCTGAATTCCGGTCTCCC
DNA 2: TGGTGGCTACGACGGGATT
B4: GCAUCGG (DNA:RNA)
RNA: B1 RNA with C30G
DNA 1: CAATCTGAATTCCGGTCTCCC
DNA 2: TGGTGGCTACGACGGGATT
B5: GCACCGC (DNA:RNA)
RNA: B1 RNA with U28C, C30G, G31C
DNA 1: CAATCTGAATTCCGGTCTCCC
DNA 2: TGGTGGCTACGACGGGATT
B6: GCACCGG (DNA:RNA)
RNA: B1 RNA with U28C, C30G
DNA 1: CAATCTGAATTCCGGTCTCCC
DNA 2: TGGTGGCTACGACGGGATT
B7: GCAAUCG (DNA:RNA)
RNA: B1 RNA with U28A, C29U
DNA 1: CAATCTGAATTCCGGTCTCCC
DNA 2: TGGTGGCTACGACGGGATT
B8: GCAUCGC (DNA:RNA)
RNA: B1 RNA with C30G, G31C
DNA 1: CAATCTGAATTCCGGTCTCCC
DNA 2: TGGTGGCTACGACGGGATT
B9: GCAUCAG (DNA:RNA)
RNA: B1 RNA with C30A
DNA 1: CAATCTGAATTCCGGTCTCCC
DNA 2: TGGTGGCTACGACGGGATT
B10: GCAUCUG (DNA:RNA)
RNA: B1 RNA with C30U
DNA 1: CAATCTGAATTCCGGTCTCCC
DNA 2: TGGTGGCTACGACGGGATT
B11: CGCAUCG (DNA:RNA)
RNA: B1 RNA with G25C, C26G, A27C, U28A, C29U
DNA 1: CAATCTGAATTCCGGTCTCCC
DNA 2: TGGTGGCTACGACGGGATT
B12: GCAUCAC (DNA:RNA)
RNA: B1 RNA with C30A, G31C
DNA 1: CAATCTGAATTCCGGTCTCCC
DNA 2: TGGTGGCTACGACGGGATT
B13: AGAGCGA (DNA:RNA)
RNA: B1 RNA with G25A, C26G, U28G, C30G, G31A
DNA 1: CAATCTGAATTCCGGTCTCCC
DNA 2: TGGTGGCTACGACGGGATT
B14: CCCUUUC (DNA:RNA)
RNA: B1 RNA with G25C, A27C, C29U, C30U, G31C
DNA 1: CAATCTGAATTCCGGTCTCCC
DNA 2: TGGTGGCTACGACGGGATT
B15: UACGGGG (DNA:RNA)
RNA: B1 RNA with G25U, C26A, A27C, U28G, C29G, C30G
DNA 1: CAATCTGAATTCCGGTCTCCC
DNA 2: TGGTGGCTACGACGGGATT
B16: CCGCCGG (DNA:RNA)
RNA: B1 RNA with G25C, A27G, U28C, C30G
DNA 1: CAATCTGAATTCCGGTCTCCC
DNA 2: TGGTGGCTACGACGGGATT
B17: AGGCCUA (DNA:RNA)
RNA: B1 RNA with G25A, C26G, A27G, U28C, C30U, G31A
DNA 1: CAATCTGAATTCCGGTCTCCC
DNA 2: TGGTGGCTACGACGGGATT
B18: AGAGUUC (DNA:RNA)
RNA: B1 RNA with G25A, C26G, U28G, C29U, C30U, G31C
DNA 1: CAATCTGAATTCCGGTCTCCC
DNA 2: TGGTGGCTACGACGGGATT
B19: GCGAGUG (DNA:RNA)
RNA: B1 RNA with A27G, U28A, C29G, C30U
DNA 1: CAATCTGAATTCCGGTCTCCC
DNA 2: TGGTGGCTACGACGGGATT
B20: GCAUUGU (DNA:RNA)
RNA: B1 RNA with C29U, C30G, G31U
DNA 1: CAATCTGAATTCCGGTCTCCC
DNA 2: TGGTGGCTACGACGGGATT
B21: AGCAUCG (DNA:RNA)
RNA: B1 RNA with G25A, C26G, A27C, U28A, C29U
DNA 1: CAATCTGAATTCCGGTCTCCC
DNA 2: TGGTGGCTACGACGGGATT
B22: GCAUCCA (DNA:RNA)
RNA: B1 RNA with G31A
DNA 1: CAATCTGAATTCCGGTCTCCC
DNA 2: TGGTGGCTACGACGGGATT
B23: GCACCGU (DNA:RNA)
RNA: B1 RNA with U28C, C30G, G31U
DNA 1: CAATCTGAATTCCGGTCTCCC
DNA 2: TGGTGGCTACGACGGGATT
B24: GCAUCGU (DNA:RNA)
RNA: B1 RNA with C30G, G31U
DNA 1: CAATCTGAATTCCGGTCTCCC
DNA 2: TGGTGGCTACGACGGGATT
B25: AUCCGCA (DNA:RNA)
RNA: B1 RNA with G25A, C26U, A27C, U28C, C29G, G31A
DNA 1: CAATCTGAATTCCGGTCTCCC
DNA 2: TGGTGGCTACGACGGGATT
B26: AGCAUCC (DNA:RNA)
RNA: B1 RNA with G25A, C26G, A27C, U28A, C29U, G31C
DNA 1: CAATCTGAATTCCGGTCTCCC
DNA 2: TGGTGGCTACGACGGGATT
B27: AGCACCG (DNA:RNA)
RNA: B1 RNA with G25A, C26G, A27C, U28A
DNA 1: CAATCTGAATTCCGGTCTCCC
DNA 2: TGGTGGCTACGACGGGATT
B28: GCAUCGA (DNA:RNA)
RNA: B1 RNA with C30G, G31A
DNA 1: CAATCTGAATTCCGGTCTCCC
DNA 2: TGGTGGCTACGACGGGATT

Substitutions are numbered along the chain they refer to; changes in the protein carry UniProt numbers. Whole data set: some 16,000 sequences, median “ka relative to ugcaugu” near 0.096, cut for the highest 2% near 0.35. This excerpt belongs to a sample that is enriched for the highest values.

In this test the target is T1, RBFOX1 RRM RbFoxmut (Fox-RRM*). Kind of test: EMSA; HiTS-Eq, 1 nM pool, 10 min; buffer printed only for the single-RNA assays: 10 mM Tris pH 7.5, 150 mM NaCl, 3.4 mM EDTA, 0.001% NP-40, 30 C. The note with it: tags: His6 N-terminal (pET28a); label: 5' 32P. A digest of the protocol: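 These values rest on relative association constants, computed from read-count changes of each RNA species versus the control reaction and normalised to the cognate motif. Reads came from free RNA recovered by 8% native PAGE after purified RbFox RRM (wild type or mutant) at increasing concentrations was equilibrated for 10 min in 50 µL with 1 nM of a 5′-radiolabelled pool with 7 randomized nucleotides and DNA-annealed flanks.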
A general note: Mobility shift assays separate free from complexed probe on a gel.
With B1, the binding signal was 0.351 KA relative to UGCAUGU.
Next, B2: 0.323 KA relative to UGCAUGU.
With B3, the binding signal was 0.186 KA relative to UGCAUGU.
The same measure for B4: 0.454 KA relative to UGCAUGU; for B5: 0.139 KA relative to UGCAUGU.
The same measure for B6: 0.102 KA relative to UGCAUGU; for B7: 0.0721 KA relative to UGCAUGU; for B8: 0.443 KA relative to UGCAUGU.
Next, B9: 0.382 KA relative to UGCAUGU; B10: 0.264 KA relative to UGCAUGU.
B11: the binding signal was 0.625 KA relative to UGCAUGU.
Next, B12: 0.293 KA relative to UGCAUGU; B13: 0.0748 KA relative to UGCAUGU; B14: 0.0564 KA relative to UGCAUGU.
The same measure for B15: 0.0585 KA relative to UGCAUGU.
Next, B16: 0.0808 KA relative to UGCAUGU; B17: 0.0817 KA relative to UGCAUGU.
On to B18, for which the binding signal is 0.0781 KA relative to UGCAUGU.
In the case of B19, the binding signal was 0.184 KA relative to UGCAUGU.
Next, B20: 0.228 KA relative to UGCAUGU; B21: 0.437 KA relative to UGCAUGU; B22: 0.338 KA relative to UGCAUGU.
Regarding B23, the binding signal was 0.172 KA relative to UGCAUGU.
With B24, the binding signal is 0.578 KA relative to UGCAUGU.
Turning to B25, the binding signal was 0.167 KA relative to UGCAUGU.
Take B26: the binding signal was 0.237 KA relative to UGCAUGU.
Take B27: the binding signal was 0.104 KA relative to UGCAUGU.
Next, B28: 0.675 KA relative to UGCAUGU.

(Values after PMC9911399, “Two distinct binding modes provide the RNA-binding protein RbFox with extraordinary sequence specificity”.)
